# Assay results published in PMC5700166.
# Changes are numbered by the printed parent chain.
# Assays:
# Test in all cases: protein-binding microarray (PBM); PBM: ~300 nM protein, 6 mM HEPES pH 7.8, 80 mM KCl, 0.5 mM EDTA, 0.5 mM EGTA, 6% glycerol, 35 ng/ul poly-dIdC, 1% milk, 1 h, room temperature; Ap Aiptasia and Nv Nematostella (sea anemones) / Co Capsaspora / Aq Amphimedon (sponge) / Dm Drosophila / Hu human; RHD is the Rel homology domain; high values mean tight binding
# Conditions in all cases: dsDNA, one strand shown
# GST-Ap-NF-kB RHD = target: T1, GST-Ap-NF-kB RHD (Exaiptasia pallida (Aiptasia), UniProt A0A913YAJ5 2-422)
# T1 sequence: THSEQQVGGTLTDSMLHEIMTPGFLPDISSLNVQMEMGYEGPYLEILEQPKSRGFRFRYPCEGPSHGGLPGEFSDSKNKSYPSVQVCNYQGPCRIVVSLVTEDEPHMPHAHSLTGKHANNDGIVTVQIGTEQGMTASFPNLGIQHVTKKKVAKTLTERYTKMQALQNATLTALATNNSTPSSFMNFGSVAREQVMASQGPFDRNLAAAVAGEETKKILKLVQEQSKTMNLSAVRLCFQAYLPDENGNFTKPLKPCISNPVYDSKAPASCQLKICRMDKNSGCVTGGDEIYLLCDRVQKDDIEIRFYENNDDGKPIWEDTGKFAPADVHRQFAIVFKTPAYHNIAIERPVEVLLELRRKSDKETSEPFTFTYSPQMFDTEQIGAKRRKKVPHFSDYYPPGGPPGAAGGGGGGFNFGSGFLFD
# [1] = target: T2, GST-Nv-NF-kB (Cys allele) (Nematostella vectensis, UniProt E5G601 2-411)
# T2 sequence: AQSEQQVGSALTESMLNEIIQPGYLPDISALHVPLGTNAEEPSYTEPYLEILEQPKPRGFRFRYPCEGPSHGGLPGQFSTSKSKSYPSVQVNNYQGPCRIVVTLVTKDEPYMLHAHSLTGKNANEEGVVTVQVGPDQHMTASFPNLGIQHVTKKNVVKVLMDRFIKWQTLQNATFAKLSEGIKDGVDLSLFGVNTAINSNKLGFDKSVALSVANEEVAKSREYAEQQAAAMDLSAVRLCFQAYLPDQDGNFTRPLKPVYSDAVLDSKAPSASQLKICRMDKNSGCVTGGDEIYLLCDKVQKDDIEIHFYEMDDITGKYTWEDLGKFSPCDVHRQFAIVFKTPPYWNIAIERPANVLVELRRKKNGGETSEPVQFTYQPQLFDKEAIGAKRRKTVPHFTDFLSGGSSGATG
# [2] = target: T3, GST-Nv-NF-kB (Ser allele) (Nematostella vectensis, UniProt A7UNT2 2-411)
# T3 sequence: T2 sequence with Q21R, C66S, S207N, E215Q, V217A, E225K, A268E, D399E
# GST-Co-NF-kB = target: T4, GST-Co-NF-kB (Capsaspora owczarzaki, UniProt F1ARL5 200-546)
# T4 sequence: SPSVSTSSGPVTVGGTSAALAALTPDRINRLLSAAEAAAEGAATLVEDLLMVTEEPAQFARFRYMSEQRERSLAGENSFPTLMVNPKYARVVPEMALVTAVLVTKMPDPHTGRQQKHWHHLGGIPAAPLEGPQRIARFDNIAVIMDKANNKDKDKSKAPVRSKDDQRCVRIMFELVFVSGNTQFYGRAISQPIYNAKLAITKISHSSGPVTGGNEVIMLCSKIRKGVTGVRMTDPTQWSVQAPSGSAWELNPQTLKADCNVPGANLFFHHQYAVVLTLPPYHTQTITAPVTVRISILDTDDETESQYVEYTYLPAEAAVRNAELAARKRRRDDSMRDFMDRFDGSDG
# GST-Dm-Relish = target: T5, GST-Dm-Relish (Drosophila melanogaster, UniProt Q94527 99-473)
# T5 sequence: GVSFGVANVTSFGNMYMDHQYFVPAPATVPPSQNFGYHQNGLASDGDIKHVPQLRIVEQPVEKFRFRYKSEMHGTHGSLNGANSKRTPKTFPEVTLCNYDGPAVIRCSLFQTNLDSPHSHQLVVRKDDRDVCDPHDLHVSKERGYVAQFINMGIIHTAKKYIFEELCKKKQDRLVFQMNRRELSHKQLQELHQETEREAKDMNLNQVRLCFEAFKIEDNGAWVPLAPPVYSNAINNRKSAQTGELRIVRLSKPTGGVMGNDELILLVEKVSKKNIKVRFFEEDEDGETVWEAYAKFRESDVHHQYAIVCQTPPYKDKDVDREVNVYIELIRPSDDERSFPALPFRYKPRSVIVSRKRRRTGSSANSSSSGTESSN
# GST-Aq-NF-kB = target: T6, GST-Aq-NF-kB (Amphimedon queenslandica, UniProt A9Y5G7 2-389)
# T6 sequence: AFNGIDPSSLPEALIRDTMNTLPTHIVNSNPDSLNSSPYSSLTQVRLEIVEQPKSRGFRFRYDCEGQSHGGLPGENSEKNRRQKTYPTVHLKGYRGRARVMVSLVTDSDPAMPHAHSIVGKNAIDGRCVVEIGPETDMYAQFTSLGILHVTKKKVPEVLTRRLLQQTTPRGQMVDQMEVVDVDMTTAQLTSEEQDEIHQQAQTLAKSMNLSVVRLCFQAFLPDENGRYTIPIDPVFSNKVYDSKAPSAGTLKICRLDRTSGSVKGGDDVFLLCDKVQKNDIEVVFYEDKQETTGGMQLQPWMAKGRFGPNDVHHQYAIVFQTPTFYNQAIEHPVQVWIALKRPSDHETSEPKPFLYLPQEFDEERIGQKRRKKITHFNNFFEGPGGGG
# GST-Hu-p50 = GST-Hu-p50 (Homo sapiens, UniProt P19838 7-356)
# Chain of GST-Hu-p50 (P19838 7-356): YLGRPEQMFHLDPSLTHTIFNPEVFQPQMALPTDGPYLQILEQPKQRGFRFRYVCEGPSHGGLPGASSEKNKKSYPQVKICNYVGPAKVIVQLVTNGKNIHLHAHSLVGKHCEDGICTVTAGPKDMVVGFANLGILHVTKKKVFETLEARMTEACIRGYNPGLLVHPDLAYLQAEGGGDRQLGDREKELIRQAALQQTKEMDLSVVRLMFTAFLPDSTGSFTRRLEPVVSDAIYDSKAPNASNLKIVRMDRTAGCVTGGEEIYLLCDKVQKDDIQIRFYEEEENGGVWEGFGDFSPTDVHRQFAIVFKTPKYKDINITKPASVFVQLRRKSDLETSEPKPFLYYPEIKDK
Sequence,binding signal (GST-Ap-NF-kB RHD) [z-score],binding signal [1] [z-score],binding signal [2] [z-score],binding signal (GST-Co-NF-kB) [z-score],binding signal (GST-Dm-Relish) [z-score],binding signal (GST-Aq-NF-kB) [z-score],binding signal (GST-Hu-p50) [z-score]
CCGATTAACATCAGGGGATATTATGATGTTAATCGGGTCTTGATTCGCTTGACGCTGCTG,7.99,7.96,9.17,4.65,6.28,6.34,6.06
CCGATTAACATCAAACTCCCCCTTGATGTTAATCGGGTCTTGATTCGCTTGACGCTGCTG,8.05,6.74,8.38,6.26,6.54,6.59,7.29
CCGATTAACATCAGGGGGCGGGATGATGTTAATCGGGTCTTGATTCGCTTGACGCTGCTG,3.64,4,3.53,2.28,3.49,4.03,4.21
CCGATTAACATCAGAAGTGGGAATGATGTTAATCGGGTCTTGATTCGCTTGACGCTGCTG,2.07,2,1.53,2.78,1.15,2.35,1.13
CCGATTAACATCAGGGGATTAACTGATGTTAATCGGGTCTTGATTCGCTTGACGCTGCTG,5.48,6.31,7.11,2.99,8.54,5.82,4.93
CCGATTAACATCAATATCCCCCATGATGTTAATCGGGTCTTGATTCGCTTGACGCTGCTG,6.62,4.94,5.43,6.5,3.73,4.55,5.2
CCGATTAACATCAGGGGGGTGCATGATGTTAATCGGGTCTTGATTCGCTTGACGCTGCTG,4.21,2.54,3.71,3.47,4.16,3.59,3.86
CCGATTAACATCAAATATCCCCCTGATGTTAATCGGGTCTTGATTCGCTTGACGCTGCTG,8.79,8.51,8.83,8.39,7.63,6.9,6.58
CCGATTAACATCAAATTCCCATGTGATGTTAATCGGGTCTTGATTCGCTTGACGCTGCTG,2.41,4.08,4.15,1.96,3.99,2.58,3.09
CCGATTAACATCAGGGGGGGCTATGATGTTAATCGGGTCTTGATTCGCTTGACGCTGCTG,4.3,3.34,3.58,5.06,4.12,4.07,4.09
CCGATTAACATCAGAGATTCCCCTGATGTTAATCGGGTCTTGATTCGCTTGACGCTGCTG,8.42,9.61,10.1,6.66,6.36,7.04,6.76
CCGATTAACATCAGGCATTCCCCTGATGTTAATCGGGTCTTGATTCGCTTGACGCTGCTG,6.9,8.51,7.12,3.19,7.67,7.93,5.74
CCGATTAACATCAACGATTCCCCTGATGTTAATCGGGTCTTGATTCGCTTGACGCTGCTG,5.94,6.55,8.86,6.02,3.74,4.38,5.62
CCGATTAACATCAGGGGATGAACTGATGTTAATCGGGTCTTGATTCGCTTGACGCTGCTG,2.44,3.65,4.24,3.23,7.62,3.73,2.94
CCGATTAACATCAGGAACTCCCATGATGTTAATCGGGTCTTGATTCGCTTGACGCTGCTG,2.86,2.53,1.04,1.08,4.29,3.71,1.95
CCGATTAACATCAAGGGAATTTATGATGTTAATCGGGTCTTGATTCGCTTGACGCTGCTG,4.54,7.59,7.58,3.54,4.78,5.69,5.62
CCGATTAACATCAAAACGTCCCCTGATGTTAATCGGGTCTTGATTCGCTTGACGCTGCTG,6.23,6.41,6.45,5.34,5.03,6.19,5.59
CCGATTAACATCACTTTTCCCCCTGATGTTAATCGGGTCTTGATTCGCTTGACGCTGCTG,6.53,7.4,8.95,10.8,3.73,5.27,6.51
CCGATTAACATCAGGGGGATTAATGATGTTAATCGGGTCTTGATTCGCTTGACGCTGCTG,6.25,6.39,7.21,6.77,5.97,5.39,6.36
